Bioassay records: PubChem BioAssay, Broad Institute
Compounds with a hit are over-represented: about 4.1% of the library has one in this group of screens.
CASP6 VEID inh = inhibitors of human caspase-6; purified caspase-6, Z-VEID-R110 cleavage fluorescence; AID 686996; hit rate 0.53% among 350,000; inhibition, % at 12.5 µM; P55212;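 active = mean inhibition across replicates at least about 35%, with every replicate also reaching that limit, limit read from the data; inconclusive = only one of the two criteria met; inactive = neither criterion met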
F508del corr = CFTR F508del correction in bronchial cells; activity (quench increase), % at 7.58 µM; hit rate 0.36% among 350,000; CFBE cells, YFP halide quenching; stimulated with forskolin plus potentiator P3; % fluorescence drop versus neutral controls;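 active = mean added fluorescence quench of at least 8% versus neutral control, with both replicates also reaching 8%; inconclusive = only one of the mean or replicate conditions met; inactive = mean below 8% and not both replicates reaching 8%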;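 also: cells transiently co-express mutant CFTR-F508del with the halide-sensitive YFP; corrector assay measuring rescue of mutant channel to the surface after 24 h compound exposure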
PglD inh = PglD (C. jejuni) enzyme inhibition. AID 602405. inhibition, % at 12.5 µM. hit rate 0.098% among 360,000. purified PglD enzyme, DTNB colorimetric CoA detection; in the data active = inhibition above about 16%, passing the limit was not always enough; inconclusive = no clear call, values can overlap the other calls
NSD2 inh = inhibitors of human histone methyltransferase NSD2; inhibition, % at 12.5 µM; hit rate 0.54% among 310,000; NSD2 peptide methylation, AlphaScreen, 120 min; AID 743445; O96028; in the data active = inhibition above about 50%
Env fusion inh = inhibitors of HIV Env-mediated cell fusion. HeLa-JRFL Env/CEM21 cell fusion, luciferase. inhibition, % at 12.3 µM. hit rate 1.1% among 360,000. AID 651610;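 active = mean replicate inhibition score of at least 50 and every replicate individually at or above 50; inconclusive = only one of the two criteria met; inactive = mean below 50 and not all replicates reaching 50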
ALR inh = inhibitors of human sulfhydryl oxidase ALR; P55789; purified ALR, DTT oxidation, H2O2 HRP-luminol luminescence; inhibition, % (no concentration beside the values); hit rate 3.8% among 290,000; AID 485317;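 active = mean replicate inhibition above about 79%, with every replicate also reaching it, limit read from the data; inconclusive = only one of the two criteria met; inactive = mean below limit and not every replicate reaching it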
Large screens that a line does not name were inactive; [ ] = dose if it differs, or a comment.

O=C(Nc1nc2c(s1)COc1ccccc1-2)c1cccs1	ALR inh 96 (no result: NSD2 inh)
COc1cccc(/C=N/NC(=O)C(=O)N/N=C/c2cccc(OC)c2O)c1O	F508del corr 10.4 (no result: PglD inh, ALR inh)
Cn1c(=O)[nH]c(=O)c2c1nc(CN1CCOCC1)n2Cc1ccccc1	CASP6 VEID inh 51.2 (no result: Env fusion inh)
C[C@@H]1CN([C@H](C)CO)C(=O)c2cc(NC(=O)CCCN(C)C)ccc2O[C@@H]1CN(C)Cc1ccc2c(c1)OCO2	none (no result: PglD inh, NSD2 inh, Env fusion inh, ALR inh)
COc1ccccc1NC(=O)CSc1nc2nccnc2c(=O)n1Cc1cccs1	ALR inh 95.8
COc1cc(/C=N/n2c(-c3n[nH]c4c3CCC4)n[nH]c2=S)ccc1O	ALR inh 99 (no result: PglD inh, NSD2 inh)
CO[C@H](CN(C)S(=O)(=O)c1ccc(Cl)cc1)[C@@H](C)CN(Cc1ccccc1Cl)[C@@H](C)CO	none (no result: NSD2 inh, Env fusion inh, ALR inh)
Cc1cccc(C(=O)NC(=S)NNC(=O)c2ccccc2Cl)c1	ALR inh 98.4 (no result: F508del corr, PglD inh)
O=C(NC(=S)NNS(=O)(=O)c1ccccc1)c1ccc([N+](=O)[O-])cc1	none (no result: CASP6 VEID inh, F508del corr, PglD inh, ALR inh)
COc1ccc(C2C(C#N)=C(N)Oc3cc(N)ccc32)cc1 (stereo unspecified)	ALR inh 95
Oc1c(Br)cc(/C=N/n2c(-c3ccccc3)n[nH]c2=S)c(O)c1Br	ALR inh inconclusive (no result: CASP6 VEID inh, F508del corr, NSD2 inh, Env fusion inh)
CCN1CCn2c3c(c4cc(C)ccc42)CCCC31 (stereo unspecified)	ALR inh 98.3 (no result: CASP6 VEID inh, F508del corr, NSD2 inh, Env fusion inh)
COc1cccc(/C=N/NC(=O)NC2CCCCC2)c1O	ALR inh 89.8
COc1ccc(NC(=O)N(C)C[C@@H]2OCCCC[C@H](C)Oc3ccc(NC(=O)Nc4cccc5ccccc45)cc3C(=O)N([C@H](C)CO)C[C@@H]2C)cc1	none (no result: CASP6 VEID inh, NSD2 inh, ALR inh)
COCCCNC(=O)CS(=O)(=O)Cc1nc(-c2cccc(OC)c2)oc1C	ALR inh inconclusive (no result: CASP6 VEID inh, F508del corr)
Cc1ccc(S(=O)(=O)N(C)C[C@@H]2OCCCC[C@@H](C)Oc3ccc(NS(C)(=O)=O)cc3C(=O)N([C@@H](C)CO)C[C@H]2C)cc1	none (no result: NSD2 inh, ALR inh)
O=C(C[C@@H]1C[C@H]2c3cc(NC(=O)c4cccnc4)ccc3O[C@H]2[C@@H](CO)O1)NCc1ccccc1F	none (no result: NSD2 inh, ALR inh)
Cc1ccc(S(=O)(=O)Nc2ccc3c(c2)C(=O)N([C@H](C)CO)C[C@H](C)[C@@H](CN(C)C(=O)Nc2ccccc2)O3)cc1	none (no result: NSD2 inh, Env fusion inh, ALR inh)
C[C@H](CO)N1C[C@H](C)[C@H](CN(C)C(=O)Cc2ccccc2)Oc2ncc(-c3cncnc3)cc2C1=O	none (no result: NSD2 inh, ALR inh)
CN(C)CC(=O)Nc1ccc2c(c1)[C@@H]1C[C@@H](CC(=O)NCc3cccc(F)c3)O[C@H](CO)[C@@H]1O2	none (no result: NSD2 inh, ALR inh)
c1ccc2c3c([nH]c2c1)C(C1CCCCC1)N(Cc1ncc[nH]1)CC3 (stereo unspecified)	ALR inh 98 (no result: CASP6 VEID inh, F508del corr)
CC1CCCN(S(=O)(=O)c2ccc(C(=O)Nc3nnc(C4=COCCO4)o3)cc2)C1 (stereo unspecified)	ALR inh 98
Nc1nc(CN2CCN(c3ccccc3)CC2)nc(N2CCCc3ccccc32)n1	ALR inh 98 (no result: CASP6 VEID inh, F508del corr)
c1ccc(Cn2nnnc2C(c2ccccn2)N2CCN(c3ccccc3)CC2)cc1 (stereo unspecified)	ALR inh 98.5 (no result: CASP6 VEID inh, F508del corr, Env fusion inh)
C/C(=N/NC(=O)c1ccncc1)c1cc2ccc(O)cc2oc1=O	none (no result: PglD inh, Env fusion inh)
COc1ccc(NC(=O)c2cc3ccccc3cc2OC)cc1	none
COc1cc(/C=N\NC(=O)C2COc3ccccc3O2)cc(OC)c1O (stereo unspecified)	none (no result: ALR inh)
CCOC(=O)c1c(C)cc2c(CO)n[nH]c(=O)c2c1C	Env fusion inh 56.2 (no result: PglD inh, ALR inh)
COc1cc(C=NNc2ccc(S(=O)(=O)Nc3ccccc3C(=O)O)cc2[N+](=O)[O-])ccc1O	ALR inh 99.3
CCC(=O)N(C)C[C@@H]1Oc2cc(-c3ccccc3F)ccc2S(=O)(=O)N([C@H](C)CO)C[C@@H]1C	none (no result: NSD2 inh, ALR inh)
O=C1c2cccc3c(N4CCCCC4)ccc(c23)C(=O)N1CCO	none (no result: CASP6 VEID inh, F508del corr)
O=C(C[C@@H]1CC[C@H](NC(=O)C2CC2)[C@@H](CO)O1)NC1CCC1	none (no result: NSD2 inh, ALR inh)
C[C@H]1CN([C@@H](C)CO)C(=O)c2cc(-c3ccncc3)cnc2O[C@@H]1CN(C)C(=O)C1CC1	none (no result: CASP6 VEID inh, PglD inh, NSD2 inh, ALR inh)
CC(C)c1ccc(-c2nnc(SCC(=O)NC3CC3)n2C)cc1	CASP6 VEID inh 53
CCCC(O)C#Cc1cnc2c(c1)C(=O)N([C@H](C)CO)C[C@H](C)[C@H](CN(C)Cc1ccc3c(c1)OCO3)O2 (stereo partly specified)	none (no result: NSD2 inh, ALR inh)
O=C(NN=Cc1c(O)ccc2ccccc12)c1ccc2c(c1)OCO2	none
O=C(Nc1ccccc1C(=O)Nc1ccccc1C(=O)O)c1ccccc1	ALR inh 97
S=C(NCCNC(=S)Nc1ccccc1)Nc1ccccc1	none
CCN(CC)c1ccc(C2C(C(=O)OCCOC(C)C)=C(C)NC3=C2C(=O)CCC3)cc1 (stereo unspecified)	ALR inh 99 (no result: CASP6 VEID inh, F508del corr, Env fusion inh)
O=C(NC[C@H]1CC[C@H]2[C@H](CN2C(=O)Cc2ccncc2)O1)C1CCOCC1	none (no result: PglD inh, NSD2 inh, Env fusion inh, ALR inh)
Cc1ccc2c(c1)c1c3n2CCN(CCC#N)C3CCC1 (stereo unspecified)	Env fusion inh 71.7 (no result: ALR inh)
COc1ccc(Cn2nnnc2C(c2cc3cc(C)cc(C)c3[nH]c2=O)N2CCOCC2)cc1 (stereo unspecified)	Env fusion inh 131.0 (no result: CASP6 VEID inh, F508del corr, ALR inh)
Cc1ccc(C(=O)Nc2ccccc2N2CCCC2)cc1	ALR inh 99
Fc1cccc(Nc2nc3ccccc3n3nnnc23)c1	none (no result: NSD2 inh)
CCN(CC)CCn1c2c(c(SCC(=O)Nc3cc(C)cc(C)c3)nc1=O)CCC2	none (no result: PglD inh)
O=c1[nH][nH]c2cc(=O)n(-c3cccc(C(F)(F)F)c3)nc12	none (no result: PglD inh, NSD2 inh)
C[C@H](CO)N1C[C@H](C)[C@H](CN(C)Cc2ccccc2)Oc2c(NC(=O)Nc3ccc4c(c3)OCO4)cccc2C1=O	Env fusion inh 65[16.7 µM] (no result: NSD2 inh, ALR inh)
CC1C(=O)NN=C1c1ccc([N+](=O)[O-])cc1 (stereo unspecified)	none (no result: PglD inh, NSD2 inh, ALR inh)
O=C(CS(=O)(=O)c1ccccc1)CS(=O)(=O)c1ccccc1	none (no result: PglD inh, ALR inh)
CC(C)Oc1ccc(C(=O)Nc2ccccc2N2CCCC2)cc1	ALR inh 98 (no result: CASP6 VEID inh, F508del corr, Env fusion inh)
CN(C)C(=O)c1cccc(-c2ccc(C3[C@@H]4CN(S(=O)(=O)Cc5ccccc5)C[C@H]3N4)cc2)c1 (stereo partly specified)	none (no result: PglD inh, NSD2 inh, Env fusion inh, ALR inh)
Nc1ccc2nc(-c3ccc(Cl)cc3)[nH]c2c1	ALR inh 98.9 (no result: NSD2 inh)
C=CCn1c(=O)c2ccccc2n2c(SCc3csc(-c4ccccc4)n3)nnc12	ALR inh 99 (no result: F508del corr, Env fusion inh)
O=C1CN(S(=O)(=O)Cc2ccccc2)C[C@H]2[C@@H](c3ccc(C#Cc4cccnc4)cc3)[C@@H](CO)N12	none (no result: PglD inh, NSD2 inh, Env fusion inh, ALR inh)
O=C(NC(=S)N(Cc1ccccc1)Cc1ccccc1)C1CCCCC1	none (no result: CASP6 VEID inh, F508del corr)
Cc1cc2c3c(c1)C1(SCC(=O)N1c1ccc(F)cc1)C(=O)N3C(C)(C)CC2C (stereo unspecified)	Env fusion inh 69 (no result: CASP6 VEID inh, F508del corr)
Cc1cc(O)ccc1N=Cc1c(C(F)(F)F)[nH][nH]c1=O	ALR inh 99 (no result: PglD inh)
C[C@@H]1CCCCO[C@H](CN(C)CC2CCCCC2)[C@H](C)CN([C@H](C)CO)C(=O)c2cc(NS(=O)(=O)c3cccs3)ccc2O1	none (no result: NSD2 inh, ALR inh)
Cc1ccc(S(=O)(=O)N2CC3(O)CN(C(=O)OC(C)C)N(C(=O)OC(C)C)CC3(OC(=O)NC3CCCC3)C2)cc1 (stereo unspecified)	Env fusion inh 75 (no result: NSD2 inh, ALR inh)
